Here are results for nine molecules from PubChem BioAssay (NCATS).

The target of test [1] is Lysosomal acid glucosylceramidase (Homo sapiens) (UniProt P04062). The experiment in a line: Glucocerebrosidase-p2 (AID 348; in the data active = potency below about 10 µM; note: potency is the fitted concentration of half-maximal effect). The note with it: purified GBA, blue fluorogenic substrate, 40 min. A digest of the protocol:
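Normal human glucocerebrosidase (0.2 nM) with blue fluorogenic substrate (80 uM final) in citrate/phosphate pH 5.9 with 10mM sodium taurocholate, 0.01% tween-20; 40 min RT, NaOH/glycine stop; fluorescence Ex 365/Em 440; AC50 from a titration from 0.6 nM upwards.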

Test [2] concerns the target Cytochrome P450 1A2 (Homo sapiens) (UniProt P05177). The experiment in a line: p450-cyp1a2 (AID 410; calls by dose curve; note: potency is the fitted concentration of half-maximal effect;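 for activity change, negative = inhibition: -100% = full effect of reference inhibitor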). The note with it: recombinant CYP1A2, luciferin-ME demethylation, luminescence; series mostly up to 57 µM. A digest of the protocol: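 20nM CYP1A2, 100uM Luciferin-ME (=Km), 100mM KPO4; cpd 10 min RT; +NADPH regen, 60 min RT; stop/detect 20 min; luminescence. Normalized to furafylline 57 uM = full inhibition.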

Test [3] addresses Glucocorticoid receptor (Homo sapiens) (UniProt P04150). In words: GR-GFP Redistribution (AID 450;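 active = compounds whose dose series gives a full or clear partial fitted curve of increased nuclear translocation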; note: potency is the fitted concentration of half-maximal effect). The note with it: U2OS GR-GFP nuclear translocation, laser cytometry, 2 h.
Test [4] shares this target. In words: GR-EFC Redistribution (AID 451; calls by dose curve; note: potency is the fitted concentration of half-maximal effect). The note with it: CHO-K1 GR-EFC translocation, beta-gal luminescence, 2 h. Summed up:
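CHO-K1 cells expressing nuclear EA and GR-ED fragments of b-gal; compounds titrated up to 46 uM final, 2 h at 37 C. GR nuclear translocation read as complemented b-gal luminescence after 1 h RT detection.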

In test [5] the target is 3',5'-cyclic-AMP phosphodiesterase 4B (Homo sapiens) (UniProt Q07343). The experiment in a line: qHTS Assay for Inhibitors of PDE-IV (AID 607; active = well fitted activation curve with a large enough effect in the main read-out, with a control signal flat, not every such curve was filed as active; note: % of control where 0% means no effect). As to conditions: HEK293 ACTOne CNG channel cells, membrane potential fluorescence; series mostly up to 22.9 µM. Summed up:
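Cell-based read-out of cAMP via a modified cyclic nucleotide-gated channel and membrane potential dye (535/590 nm) in HEK293 cells expressing PDE4 endogenously. Compounds tested up to 22.9 uM final; 100 uM RO 20-1724 reference.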
Background: In qHTS, concentration-response curves come from the screen itself.

The target of test [6] is Cytochrome P450 3A4 (Homo sapiens) (UniProt P08684). In words: qHTS Assay for Activators of Cytochrome P450 3A4 (AID 885). Note: nearly all actives have a fitted effect of over 65% in size. Note: potency is the fitted concentration of half-maximal effect. The note with it: recombinant CYP3A4, Luciferin-PPXE luminescence, 60 min; series mostly up to 57.1 µM. Summed up:
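Luminescent readout of luciferin formed from 25 uM Luciferin-PPXE (KM level) by 20 nM CYP3A4 in 200 mM KPO4, with 60 min NADPH-driven reaction at room temperature after 10 min compound exposure. Ketoconazole (57 uM) defined 100% inhibition.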

Test [7] is described as follows: Primary qHTS for small molecule stabilizers of the endoplasmic reticulum resident proteome: Secreted ER Calcium Modulated Protein (SERCaMP) assay (AID 1508630). Note: % is set by controls: 0 for no effect and ±100 for the full control effect. As to conditions: SH-SY5Y GLuc-SERCaMP (Gaussia luciferase released on ER calcium loss) secretion, thapsigargin, luminescence; series mostly up to 38.4 µM. Summed up: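 The SH-SY5Y reporter protocol was run at 3 concentrations up to 38.3 uM (primary) or 11 concentrations (follow-up): 16 h compound, 100 nM thapsigargin for 4 h, then extracellular luciferase luminescence.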

Test [8] is described as follows: NFAT Signaling Pathway (AID 444; active = well fitted curve in either direction with a large enough effect, not every such curve was filed as active;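 note: carbachol stimulus at about its EC50 of 1 µM final; % is set by controls: 0 for no effect and ±100 for the full control effect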). As to conditions: Jurkat NFAT-bla M1, carbachol, beta-lactamase ratio, 5 h; at 7.69 µM (top of the series) unless noted. Summed up:
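Jurkat cells with NFAT-driven β-lactamase reporter and co-expressed M1 receptor, stimulated with carbachol (final 1 uM, ~EC50), compound titration, 5 h at 37 °C. CCF4 loaded 1 h at RT; 460/530 nm ratio gave %activity and AC50.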

Test [9] is described as follows: Stat Signaling Pathway (AID 446; active = well fitted curve in either direction with a large enough effect, not every such curve was filed as active;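 note: ME-180 cervical cancer cells given 40 pM IL-6 alongside compound; SIE-controlled beta-lactamase reporter measured as 460/530 nm FRET emission ratio; % is set by controls: 0 for no effect and ±100 for the full control effect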). As to conditions: ME-180 SIE beta-lactamase reporter, IL-6 stimulated, 5 h; at 7.69 µM (top of the series) unless noted. Summed up:
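FRET read-out (405 nm excitation, 460/530 nm emission) of a beta-lactamase reporter under a STAT-inducible element in ME-180 cervical carcinoma cells. Cells with compound receive 40 pM IL-6 for 5 h. Values are normalised to AC90 stimulation and AC90 JAK-inhibitor controls.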

Test [10] addresses Mitogen-activated protein kinase 10 (Mus musculus) (UniProt Q61831). The experiment in a line: JNK3 AlphaScreen Assay (AID 530; active = well fitted curve in either direction with a large enough effect, not every such curve was filed as active;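 note: kinase came from lysate of stimulated human HepG2 cells; signal reports phosphorylation of biotinylated GST-cJun 1-79 at Ser73 with 10 µM ATP; % is set by controls: 0 for no effect and ±100 for the full control effect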). As to conditions: JNK3 lysate, c-Jun phosphorylation; series mostly up to 57.1 µM. A digest of the protocol: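 HepG2 lysate (IL-1b/TNFa pre-activated) + biotin-GST-cJun 1-79 + anti-pSer73 cJun; cpd titration, 15 min RT; ATP 10 uM start; Tris pH 7.6, MgCl2, DTT, vanadate; beads in EDTA buffer; AlphaScreen.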
Background: In Alpha technology, singlet oxygen from a donor bead excites a nearby acceptor bead.

A short description of test [11]: AP1 Signaling Pathway (AID 357; active = well fitted curve in either direction with a large enough effect, not every such curve was filed as active). The note with it: ME-180 AP-1-bla reporter, EGF-induced, beta-lactamase ratio, 5 h; at 7.69 µM (top of the series) unless noted. Summed up:
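Titration-series screen for positive or negative modulators of EC50 EGF-induced signaling in ME-180 cells carrying an AP-1-driven beta-lactamase reporter. After 5 hours at 37 degrees Celsius, CCF4 460nm/530nm emission ratio gave %Activity; AC50 values derived.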

A short description of test [12]: qHTS Assay for Identification of Small Molecule Agonists for Hypoxia Response Element Signaling Pathway (AID 914; active = well fitted activation curve with a large enough effect in the signal ratio, with a control signal flat, not every such curve was filed as active; the % refers to the signal ratio; note: potency is the fitted concentration of half-maximal effect). As to conditions: ME-180 (cervical carcinoma) HRE-bla reporter, beta-lactamase ratio, CoCl2, 17 h; activation: stronger effect = higher value. A digest of the protocol:
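Compounds in a titration series were added to ME-180 reporter cells alongside an EC50 level of CoCl2. After 17 hours, beta-lactamase activity was read as the 460nm/530nm emission ratio of CCF4, giving AC50 values.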

The target of test [13] is Cytochrome P450 3A4 (Homo sapiens) (UniProt P08684). In words: qHTS Assay for Inhibitors and Substrates of Cytochrome P450 3A4 (AID 884). Note: % is set by controls: 0 for no effect and ±100 for the full control effect; nearly all actives have a fitted effect of over 50% in size. As to conditions: recombinant CYP3A4, Luciferin-PPXE luminescence; series mostly up to 57.1 µM. Summed up: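 Luminescent readout of luciferin produced by CYP3A4 (20 nM) dealkylation of Luciferin-PPXE, 25 uM (its KM). NADPH-driven reaction ran 60 min at RT after 10 min compound preincubation; data scaled to 57 uM ketoconazole as 100% inhibition.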

The target of test [14] is Cytochrome P450 2C9 (Homo sapiens) (UniProt P11712). In words: qHTS Assay for Inhibitors and Substrates of Cytochrome P450 2C9 (AID 883). Note: potency is the fitted concentration of half-maximal effect; nearly all actives have a fitted effect of over 60% in size. The note with it: recombinant CYP2C9, luciferin-H luminescence, 60 min; series mostly up to 57.1 µM. A digest of the protocol: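 Human CYP2C9 (10nM) with Luciferin-H at 100uM (its KM) in 25mM KPO4; compound preincubated 10 min at 37C, then NADPH regeneration for 60 min at 37C. Luciferin read by luminescence after detection reagent; normalized to 57uM sulphaphenazole as full inhibition.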

Unmarked numbers belong to inactive results. Records with an inconclusive call do not appear. Calls of active or inactive are those of the source. Unless noted, calls come from the whole dose curve; as a rule, active = well fitted curve in the direction sought with a large enough effect; inconclusive = small, poorly fitted or top-dose-only effect, or another doubt; inactive = no such curve, though single readings can be large; an effect the other way counts as inactive or inconclusive.

Chain of Lysosomal acid glucosylceramidase (Homo sapiens) (P04062 whole entry, looked up): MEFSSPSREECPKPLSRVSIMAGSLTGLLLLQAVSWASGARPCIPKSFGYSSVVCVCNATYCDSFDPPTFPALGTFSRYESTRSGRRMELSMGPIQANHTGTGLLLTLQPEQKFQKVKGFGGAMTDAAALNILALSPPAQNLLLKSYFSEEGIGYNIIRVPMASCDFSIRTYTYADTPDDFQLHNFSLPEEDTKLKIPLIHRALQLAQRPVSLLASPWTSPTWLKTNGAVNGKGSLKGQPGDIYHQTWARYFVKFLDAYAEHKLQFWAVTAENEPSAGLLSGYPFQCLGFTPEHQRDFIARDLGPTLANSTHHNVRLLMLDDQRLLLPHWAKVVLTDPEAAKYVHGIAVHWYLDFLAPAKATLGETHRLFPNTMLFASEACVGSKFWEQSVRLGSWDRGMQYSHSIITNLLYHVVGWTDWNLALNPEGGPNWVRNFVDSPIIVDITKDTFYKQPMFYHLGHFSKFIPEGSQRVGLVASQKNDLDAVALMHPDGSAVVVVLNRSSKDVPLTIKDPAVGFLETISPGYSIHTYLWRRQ
Chain of Glucocorticoid receptor (Homo sapiens) (P04150 whole entry, looked up): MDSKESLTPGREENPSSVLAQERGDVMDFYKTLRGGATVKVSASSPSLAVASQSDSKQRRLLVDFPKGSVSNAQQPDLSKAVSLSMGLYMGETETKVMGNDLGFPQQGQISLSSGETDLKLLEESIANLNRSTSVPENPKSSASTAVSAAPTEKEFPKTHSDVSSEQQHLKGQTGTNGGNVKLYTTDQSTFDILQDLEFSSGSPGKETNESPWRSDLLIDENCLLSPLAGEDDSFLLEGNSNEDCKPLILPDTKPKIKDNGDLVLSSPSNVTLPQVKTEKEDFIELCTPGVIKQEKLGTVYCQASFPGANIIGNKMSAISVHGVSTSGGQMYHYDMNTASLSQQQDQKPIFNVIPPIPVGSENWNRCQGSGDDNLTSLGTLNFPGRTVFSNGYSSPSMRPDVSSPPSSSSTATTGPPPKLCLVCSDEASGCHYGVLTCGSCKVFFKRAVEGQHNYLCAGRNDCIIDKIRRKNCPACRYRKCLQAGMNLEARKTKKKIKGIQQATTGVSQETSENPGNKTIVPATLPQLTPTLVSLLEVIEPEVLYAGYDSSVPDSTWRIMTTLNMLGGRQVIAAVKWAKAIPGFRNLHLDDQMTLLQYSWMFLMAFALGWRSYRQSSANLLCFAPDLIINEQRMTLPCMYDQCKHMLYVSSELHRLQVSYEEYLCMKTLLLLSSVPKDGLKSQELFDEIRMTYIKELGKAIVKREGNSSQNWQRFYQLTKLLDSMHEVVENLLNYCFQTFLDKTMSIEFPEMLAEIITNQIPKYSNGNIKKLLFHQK
Chain of 3',5'-cyclic-AMP phosphodiesterase 4B (Homo sapiens) (Q07343 whole entry, looked up): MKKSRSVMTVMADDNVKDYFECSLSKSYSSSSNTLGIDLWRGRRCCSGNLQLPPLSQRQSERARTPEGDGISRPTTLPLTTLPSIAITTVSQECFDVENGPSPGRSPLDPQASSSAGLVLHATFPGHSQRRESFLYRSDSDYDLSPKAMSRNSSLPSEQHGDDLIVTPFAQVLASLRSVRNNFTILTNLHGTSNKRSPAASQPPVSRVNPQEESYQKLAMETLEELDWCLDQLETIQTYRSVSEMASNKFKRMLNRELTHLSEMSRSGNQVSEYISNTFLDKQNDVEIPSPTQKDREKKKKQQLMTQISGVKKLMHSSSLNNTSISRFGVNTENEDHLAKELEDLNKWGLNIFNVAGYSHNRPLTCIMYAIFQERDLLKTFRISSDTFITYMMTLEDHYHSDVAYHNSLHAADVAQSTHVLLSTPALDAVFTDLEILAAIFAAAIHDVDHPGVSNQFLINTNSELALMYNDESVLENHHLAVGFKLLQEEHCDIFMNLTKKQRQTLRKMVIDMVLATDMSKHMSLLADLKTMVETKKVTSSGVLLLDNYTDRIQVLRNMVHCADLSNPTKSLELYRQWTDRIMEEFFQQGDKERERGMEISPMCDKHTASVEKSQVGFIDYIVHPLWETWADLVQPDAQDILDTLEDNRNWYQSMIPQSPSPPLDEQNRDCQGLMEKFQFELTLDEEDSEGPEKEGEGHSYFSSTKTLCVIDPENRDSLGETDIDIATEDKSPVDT
Chain of Cytochrome P450 3A4 (Homo sapiens) (P08684 whole entry, looked up): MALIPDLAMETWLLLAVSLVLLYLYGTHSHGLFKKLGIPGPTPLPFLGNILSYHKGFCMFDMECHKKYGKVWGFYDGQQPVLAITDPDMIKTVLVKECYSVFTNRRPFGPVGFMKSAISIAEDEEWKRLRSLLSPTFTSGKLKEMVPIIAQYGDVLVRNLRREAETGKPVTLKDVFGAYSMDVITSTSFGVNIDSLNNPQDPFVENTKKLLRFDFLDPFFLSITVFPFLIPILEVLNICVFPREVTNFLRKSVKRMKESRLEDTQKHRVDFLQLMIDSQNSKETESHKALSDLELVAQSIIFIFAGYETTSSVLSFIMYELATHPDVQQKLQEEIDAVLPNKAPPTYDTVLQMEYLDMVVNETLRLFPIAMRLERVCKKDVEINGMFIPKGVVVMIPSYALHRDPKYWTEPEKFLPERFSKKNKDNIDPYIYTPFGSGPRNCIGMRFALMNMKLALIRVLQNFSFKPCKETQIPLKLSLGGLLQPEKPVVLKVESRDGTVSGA
Chain of Cytochrome P450 1A2 (Homo sapiens) (P05177 whole entry, looked up): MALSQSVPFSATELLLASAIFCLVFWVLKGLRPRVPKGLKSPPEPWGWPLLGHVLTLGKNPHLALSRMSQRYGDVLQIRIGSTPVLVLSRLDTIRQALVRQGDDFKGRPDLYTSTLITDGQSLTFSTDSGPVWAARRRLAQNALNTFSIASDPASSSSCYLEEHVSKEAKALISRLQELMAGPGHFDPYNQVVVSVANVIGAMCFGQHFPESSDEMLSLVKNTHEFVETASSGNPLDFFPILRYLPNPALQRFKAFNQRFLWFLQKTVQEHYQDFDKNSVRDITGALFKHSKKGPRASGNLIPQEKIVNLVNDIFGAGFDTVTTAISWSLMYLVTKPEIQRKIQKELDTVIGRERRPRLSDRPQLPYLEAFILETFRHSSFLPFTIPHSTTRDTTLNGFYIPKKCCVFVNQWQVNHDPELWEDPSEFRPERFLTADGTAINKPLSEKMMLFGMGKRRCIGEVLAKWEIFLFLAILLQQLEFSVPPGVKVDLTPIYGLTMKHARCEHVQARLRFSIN
Chain of Cytochrome P450 2C9 (Homo sapiens) (P11712 whole entry, looked up): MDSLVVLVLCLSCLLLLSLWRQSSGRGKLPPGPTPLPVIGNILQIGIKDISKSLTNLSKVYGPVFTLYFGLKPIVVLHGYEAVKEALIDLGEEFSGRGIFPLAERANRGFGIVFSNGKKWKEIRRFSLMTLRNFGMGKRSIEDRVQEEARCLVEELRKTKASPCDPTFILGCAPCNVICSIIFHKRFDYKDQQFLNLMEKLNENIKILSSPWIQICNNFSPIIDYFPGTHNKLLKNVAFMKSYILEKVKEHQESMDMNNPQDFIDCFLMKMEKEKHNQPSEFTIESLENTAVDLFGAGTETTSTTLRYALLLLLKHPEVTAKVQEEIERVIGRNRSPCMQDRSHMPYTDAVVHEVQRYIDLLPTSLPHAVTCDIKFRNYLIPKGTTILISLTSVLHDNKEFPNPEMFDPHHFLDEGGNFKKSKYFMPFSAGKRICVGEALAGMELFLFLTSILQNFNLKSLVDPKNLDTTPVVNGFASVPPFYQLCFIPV

As to `O=c1c(-c2ccc(Cl)cc2)nc2cnc(N3CCNCC3)nc2n1Cc1ccc(F)cc1`, the Potency in test [1] was over 11.4 µM; in [2], 15.8 µM (active); in test [3] it was over 9.22 µM; in test [4], over 46 µM. The Potency result in [5] and in test [6] was “inactive” in each case. In addition, in test [7], the result was inactive.

Consider `O=C(c1ccncc1)N1CCC2(CC1)CN(c1ccc(-c3ccccc3)cc1)C2`, for which the Potency in test [1] is over 11.4 µM; in test [4] it was over 46 µM. Besides, the Potency entry in test [2], in [10], in test [5] and in [6] was “inactive” in each case. In addition, the activity change, negative = inhibition in [8] is 17.4%. Further, in test [9], the activity, negative = inhibition was -19.8%. The outcome in [7] was inactive.

Consider `O=c1c(-c2cccs2)nc2cnc(Oc3ccccc3)nc2n1-c1ccccc1`, for which the Potency in test [1] was over 11.4 µM; in test [3], over 9.22 µM; in [4] it was over 46 µM; in test [12], 2.51 µM (active). Also, in test [11], the activity change, negative = inhibition is 3.02%. Besides, the Potency entry in [10] was “inactive”. Besides, the result in [7] was inactive.

On to `O=C(c1cccc(F)c1)N1CCC2(CCCN(Cc3nccs3)C2)CC1`, for which the Potency in test [1] is over 11.4 µM; in test [4], over 46 µM. The Potency result in test [2], in [10], in test [5] and in [6] was “inactive” in each case. In addition, in test [9], the activity, negative = inhibition is 5.18%. For the same molecule, in test [7], the result was inactive.

Take `O=C(c1cccc(F)c1)N1CCC2(CCCN(Cc3cc(C(F)(F)F)cc(C(F)(F)F)c3)C2)CC1`: the Potency in [1] was over 11.4 µM; in test [4], over 46 µM. Besides, the Potency result in test [2], in test [10], in test [5] and in test [6] was “inactive” throughout. Besides, the activity, negative = inhibition in test [9] was 3.76%. The result in test [7] was inactive.

`O=C(Oc1ccccc1)N1CCC2(CC1)CCN(c1cccc(-c3ccccc3)c1)CC2`: the Potency is over 11.4 µM in test [1], 12.6 µM (active) in [2], over 46 µM in test [4] and 7.94 µM (active) in test [6]. Besides, in test [9], the activity, negative = inhibition was -5.12%. In addition, the Potency result in [10], in test [5] and in [13] was “inactive” in each case. Moreover, the result in test [7] was inactive.

As for `O=c1cnc2cnc(Nc3ccccc3)nc2n1C[C@H]1CCCO1`, the Potency in [1] was over 11.4 µM; in test [2] it was 0.794 µM (active); in test [3] it was over 9.22 µM; in test [4] it was over 46 µM. Moreover, the Potency result in test [5] and in [6] was “inactive” each time. Moreover, the outcome in test [7] was inactive.

`COCCn1c(=O)c(-c2ccc(OC)cc2)nc2cnc(Oc3cccc(Cl)c3)nc21`: the Potency in [1] is over 11.4 µM; in test [2], 6.31 µM (active); in test [3] it was over 9.22 µM; in [4], over 46 µM; in test [14], 0.631 µM (active). The activity change, negative = inhibition in test [8] is -0.562%. In test [9], the activity, negative = inhibition is 21.8%. The Potency entry in test [10], in test [5] and in [6] was “inactive” throughout. In addition, in [7], the outcome was inactive.

Turning to `COC(=O)N1CCC2(CCCN(C(c3ccccc3)c3ccccc3)C2)CC1`, the Potency was over 11.4 µM in test [1], 15.8 µM (active) in test [2] and over 46 µM in [4]. In addition, the activity change, negative = inhibition in test [8] is -16.3%. For the same molecule, the activity, negative = inhibition in [9] was 13.3%. In addition, the Potency result in [10], in test [5] and in test [6] was “inactive” in each case. Further, the result in [7] was inactive.
